LASV entry inh: Lassa virus entry inhibition | Potency, µM (titrated, usually from 37.9 µM), without a hit: at the highest dose activity change, negative = inhibition, actives largely listed as inhibitors | Lassa virus pseudotype entry inhibition, cell reporter | 300,000 tested, 1.2% active; calls by dose curve; tested in HEK293 cells; note: potency is the fitted concentration of half-maximal effect; nearly all actives have a fitted effect of over 50% in size
VACV mCherry inh: vaccinia inhibition (mCherry reporter) | Vaccinia virus mCherry reporter infection, fluorescence | 310,000 tested, 0.63% active | Potency, µM (series often up to 36.5 µM), for the others: at the top dose activity change, negative = inhibition, most hits filed as inhibitors | AID 720579; calls by dose curve; tested in A549 cells; note: potency is the fitted concentration of half-maximal effect; nearly all actives have a fitted effect of over 35% in size
MARV entry inh: Marburg virus entry inhibition; 300,000 tested, 1.8% active; Marburg virus pseudotyped entry inhibition, cell reporter; Potency, µM (series often up to 37.8 µM), without a hit: at the top dose activity change, negative = inhibition, usual class: inhibitors; calls by dose curve; tested in HEK293 cells; note: potency is the fitted concentration of half-maximal effect
VACV Venus inh: inhibitors of vaccinia virus (Venus reporter); AID 720580; 330,000 tested, 0.46% active; Vaccinia virus Venus reporter expression, fluorescence; Potency, µM (titrated, usually from 36.5 µM), for the others: top-dose activity change, negative = inhibition, usual class: inhibitors; calls by dose curve; tested in A549 cells; note: potency is the fitted concentration of half-maximal effect; nearly all actives have a fitted effect of over 30% in size
HCV inhibitor: blocks hepatitis C virus | Huh7.5.1 HCVcc-Cre infection, luciferase reporter, 44 h | Potency, µM (top dose mostly 41.8 µM), for the others: at the highest dose activity change, negative = inhibition, most hits filed as inhibitors | 340,000 tested, 3.4% active | AID 651820; active = well fitted inhibition curve with a large enough effect; inconclusive = small, poorly fitted or top-dose-only effect, or another doubt; inactive = no such curve, though single readings can be large or run the other way; note: potency is the fitted concentration of half-maximal effect
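After 44 h co-culture of compound, cells and HCVcc-Cre (~0.5 moi), substrate is added for 15 min at room temperature and luciferase measured over 15 sec. Cells were seeded at 1,000/well and pre-cultured 4 h.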
HCMV inh: human cytomegalovirus inhibition. HFF cells, HCMV-luciferase reporter, 72 h; active compounds read low. activity change, negative = inhibition, % at 57.5 µM. 410,000 tested, 4.5% active; in the data active = activity change below about -60%; inconclusive = no clear call, values can overlap the other calls; inactive = above about -39%
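HFF cells seeded 16 h at 37C, treated with compounds, infected with luciferase-reporter HCMV at MOI 1 PFU/cell; luciferase read at 72 h post infection, normalized to buffer-only and Salinomycin controls.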
* hit, by the source's call; i = inactive; u = inconclusive; x = no result shown; + = active, no number; [ ] = another dose, or the depositor's remark. Hits are enriched below; roughly 7.8% of the tested compounds scored in any of these assays. % is set by controls: 0 for no effect and ±100 for the full control effect.

SMILES	LASV entry inh	VACV mCherry inh	MARV entry inh	VACV Venus inh	HCV inhibitor	HCMV inh
CN(C)c1ccc(/C=N/Nc2nncc3ccccc23)cc1	u	i	u	-9.2%	-22.7%	40.3
CN(Cc1cccs1)C(=O)COc1ccc(-c2nnco2)cc1	12.5%	x	2.1%	x	6.0%	-100.1*
CCOC(=O)N1CCc2[nH]c3ccc(C)cc3c2C1	u	i	u	u	u	-15.4
CCN1C(=NCCCOC(C)C)N[C@H](c2ccccc2)[C@H](C(=O)OC)[C@H]1C	u	x	0.1%[14.2 µM]	x	x	x
O=C(c1ccc(CS(=O)c2ccccc2Cl)o1)N1CCN(c2ccccc2F)CC1 (stereo not given)	-12.7%[46.1 µM]	-21.3%	x	-19.5%	x	-66.9*
O=C(O)COc1ccccc1/C=N/NC(=O)c1cc(-c2ccccc2)nc2ccccc12	4.1%	-14.9%	-5.5%	-11.2%	12.4%	+
NS(=O)(=O)c1ccc(Nc2cc(-c3ccc(O)c(F)c3)[nH]n2)cc1	22.0%	x	x	x	x	x
CCc1cccc(CC)c1N(COC)C(=O)Cn1c(C)nc2ccccc21	-18.2%[46.1 µM]	-10.2%	x	-16.0%	x	-64.6*
COc1ccc(C(=O)Nc2ccc(/C(C)=N/NC(=O)c3ccccc3O)cc2)cc1OC	12.6%	i	13µM*	-7.7%	u	-3.4
Cn1cc(C(N)=O)c2ccccc21	x	-12.7%	x	-13.5%	15.8%	17.5
CCOC(=O)c1ccc(NC(=O)Nc2ccc3snnc3c2)cc1	10.1%[46.1 µM]	-2.6%	15.7%[46.1 µM]	-0.2%	x	-105.6*
OC1CCC(Nc2nccc3[nH]c(-c4ccccc4Cl)nc23)CC1 (stereo not given)	x	x	x	x	x	-11.0
O=[N+]([O-])c1ccc(S(=O)Cc2ccccc2)c([N+](=O)[O-])c1 (stereo not given)	11.2µM*	-6.4%	u	-15.5%	u	-96.9*
CCOC(=O)N1CCN(C(=O)C2CCCN(S(=O)(=O)c3ccc(C)cc3)C2)CC1 (stereo not given)	-28.1%	x	-5.9%	x	-26.6%	-60.7*
Cc1oc2c(C)c3oc(=O)c(CCC(=O)NCCCn4ccnc4)c(C)c3cc2c1C	x	-15.0%	x	-5.8%	10µM*	-37.0
Cc1ccc(N/N=C/c2ccc3c(c2)OCCO3)cc1Cl	-3.6%	-23.0%	u	-8.8%	-4.6%	-28.9
CS(=O)(=O)c1ccc(S(=O)CC(=O)Oc2ccc(Cl)cc2)c([N+](=O)[O-])c1 (stereo not given)	u	u	11.2µM*	-10.1%	u	x
OCCCNc1cc(-c2ccnc(Nc3cccc(Cl)c3)n2)ccn1	x	u	x	1µM*	2µM*	-97.4*
CC(=O)n1c2ccccc2c2nc3ccccc3nc21	x	x	x	x	-0.9%	x
ClCCn1c(CCl)nc2ccc(Cl)cc21	x	u	x	-3.4%	x	-14.6
Cn1c(=O)oc2cc(S(=O)(=O)N3CCC(C(=O)N4CCN(c5ccc(Cl)cc5)CC4)CC3)ccc21	1.9%[46.1 µM]	-17.6%	-8.2%[46.1 µM]	-15.9%	x	-27.5
CCCCC(=O)NC(c1cccc([N+](=O)[O-])c1)c1ccc2cccnc2c1O (stereo not given)	x	x	x	x	u	-102.7*
O=C(COc1cc(F)ccc1[N+](=O)[O-])Nc1cc(S(=O)(=O)N2CCCC2)ccc1Cl	-5.8%	i	-7.3%	-12.7%	14.1µM*	-25.7
COc1cc(/C=N/O)c(Br)cc1OCC(=O)Nc1ccccc1C	18.6%	-2.9%	u	-28.3%	-27.8%	7.5
COc1ccc(C(C[N+](=O)[O-])c2c(C)[nH]n(-c3ccccc3)c2=O)cc1 (stereo not given)	3.8%	2.3%	-10.4%[46.1 µM]	3.2%	-8.9%	-102.5*
Cc1ccccc1-n1c(=O)n(CCc2ccccc2)c(=O)c2[nH]cnc21	x	x	x	x	14.9%	0.8
Cc1ccc(CS(=O)(=O)c2ncc(Cl)c(C(=O)Nc3nnc(C(C)C)s3)n2)cc1	u	9.9%[7.34 µM]	u	-8.9%	u	-97.5*
O=C(Nc1ccc(Cl)c([N+](=O)[O-])c1)C(Sc1ccccc1)c1ccccc1 (stereo not given)	u	-19.6%	u	u	u	-102.3*
